Inconclusive results are not listed. Activity calls are given as the source filed them. Calls follow the shape of the dose curve; as a rule, active = well fitted curve in the direction sought with a large enough effect; inconclusive = small, poorly fitted or top-dose-only effect, or another doubt; inactive = no such curve, though single readings can be large; an effect the other way counts as inactive or inconclusive.
Columns and labels:
NIH3T3 = test: qHTS assay to identify novel small-molecules to repurpose for Merkel cell carcinoma treatment (AID 1296009); conditions: MCC and control cell lines, CellTiter-Glo viability, 72 h; at 44.8 µM (top of the series) unless noted; also: nearly all actives have a fitted effect of over 60% in size
In short: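 Viability readout: ATP luminescence (CellTiter-Glo) after 72 hr drug exposure at 37 degree celsius. Dose-response format was 8 points for NPC and 11 points for MIPE; data normalized to in-plate controls.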

C33A = test: Primary qHTS to identify gynecologic anti-cancer compounds using libraries of approved drugs and bioactive compounds (AID 1345084); conditions: Gynecologic cancer cell panel viability, ATPlite luminescence, 48 h; series mostly up to 57.5 µM; also: % is scaled to controls: 0 for no effect and ±100 for the full control effect; nearly all actives have a fitted effect of over 55% in size
In short: (§1)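 Cells, 1,000 per well, plated 16 h, then exposed 48 h at 37 C to compounds. Viability by ATPlite luminescence after 15 min at room temperature.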

CAOV3 = test: as above; conditions: Gynecologic cancer cell panel viability, ATPlite luminescence, 48 h; series mostly up to 57.5 µM
In short: as §1

CASKI = test: as above; conditions: Gynecologic cancer cell panel viability, ATPlite luminescence, 48 h; series mostly up to 57.5 µM
In short: as §1

Es-2 = test: as above; conditions: Gynecologic cancer cell panel viability, ATPlite luminescence, 48 h; series mostly up to 57.5 µM
In short: as §1

HeLa = test: as above; conditions: Gynecologic cancer cell panel viability, ATPlite luminescence, 48 h; series mostly up to 57.5 µM
In short: as §1

Hek293T = test: as above; conditions: Gynecologic cancer cell panel viability, ATPlite luminescence, 48 h, control line for the selectivity index; series mostly up to 57.5 µM
In short: as §1

JEG-3 = test: as above; conditions: Gynecologic cancer cell panel viability, ATPlite luminescence, 48 h; series mostly up to 57.5 µM
In short: as §1

OV90 = test: as above; conditions: Gynecologic cancer cell panel viability, ATPlite luminescence, 48 h; series mostly up to 57.5 µM
In short: as §1

PA-1 = test: as above; conditions: Gynecologic cancer cell panel viability, ATPlite luminescence, 48 h; series mostly up to 57.5 µM
In short: as §1

Tov-21-G = test: as above; conditions: Gynecologic cancer cell panel viability, ATPlite luminescence, 48 h; series mostly up to 57.5 µM
In short: as §1

Tov112D = test: as above; conditions: Gynecologic cancer cell panel viability, ATPlite luminescence, 48 h; series mostly up to 57.5 µM
In short: as §1

CC1(C)CCCC2(C)c3c4c(c(=O)oc(=O)c3=CCC12)=CCC1C(C)(C)CCCC41C (stereo unspecified)
inactive: outcome (NIH3T3) inactive [at 17.4 µM] | Potency (C33A) | Potency (CAOV3) | outcome (CASKI) | Potency (Es-2) | Potency (HeLa) | Potency (Hek293T) | Potency (JEG-3) | Potency (OV90) | Potency (PA-1) | Potency (Tov-21-G) | Potency (Tov112D)

CC(=O)O[C@@H]1[C@H](O[C@@H]2O[C@H](CO)[C@@H](O)[C@H](O)[C@H]2O)[C@@H](O[C@@H]2O[C@@H](C)[C@H](O)[C@@H](O[C@@H]3O[C@H](CO)[C@@H](O)[C@H](O)[C@H]3O)[C@H]2O)[C@H](OC(=O)[C@]23CCC(C)(C)C[C@H]2C2=CCC4[C@@]5(C)C[C@H](O)[C@H](O[C@@H]6O[C@H](C(=O)O)[C@@H](O)[C@H](O)[C@H]6O)[C@@](C)(C(=O)O)C5CC[C@@]4(C)[C@]2(C)CC3)O[C@@H]1C (stereo partly specified)
inactive: outcome (NIH3T3) inactive [at 9.27 µM] | activity change, negative = cytotoxicity (C33A) 2.77% [at 6.55 µM] | activity change, negative = cytotoxicity (CAOV3) -7.98% [at 6.55 µM] | activity change, negative = cytotoxicity (CASKI) -0.483% [at 6.55 µM] | activity change, negative = cytotoxicity (Es-2) -0.374% [at 6.55 µM] | activity change, negative = cytotoxicity (HeLa) 0.873% [at 6.55 µM] | activity change, negative = cytotoxicity (Hek293T) 0.423% [at 6.55 µM] | activity change, negative = cytotoxicity (JEG-3) 0.0867% [at 6.55 µM] | activity change, negative = cytotoxicity (OV90) 12.5% [at 6.55 µM] | activity change, negative = cytotoxicity (PA-1) 1.9% [at 6.55 µM] | activity change, negative = cytotoxicity (Tov-21-G) 0.569% [at 6.55 µM] | activity change, negative = cytotoxicity (Tov112D) 7.58% [at 6.55 µM]

CC[C@@H]1[C@H]2CCCCN3C(=O)C[C@H]([C@@H]4[C@H]1OC(=O)[C@H]4C)[C@@H]23
inactive: outcome (NIH3T3) | Potency (C33A) | Potency (CAOV3) | outcome (CASKI) | Potency (Es-2) | Potency (HeLa) | Potency (Hek293T) | Potency (JEG-3) | Potency (OV90) | Potency (PA-1) | Potency (Tov-21-G) | Potency (Tov112D)

CC(C)=CCC/C(C)=C/CO[C@@H]1O[C@H](CO[C@@H]2O[C@@H](CO)[C@H](O)[C@H]2O)[C@@H](O)[C@H](O)[C@H]1O
inactive: outcome (NIH3T3) inactive [at 17.4 µM] | Potency (C33A) | Potency (CAOV3) | outcome (CASKI) | Potency (Es-2) | Potency (HeLa) | Potency (Hek293T) | Potency (JEG-3) | Potency (OV90) | Potency (PA-1) | Potency (Tov-21-G) | Potency (Tov112D)

Cn1cc(-c2c[nH]c3ncnc(N4CCOCC4)c23)cn1
inactive: outcome (NIH3T3) | Potency (C33A) | Potency (CAOV3) | outcome (CASKI) | Potency (Es-2) | Potency (HeLa) | Potency (Hek293T) | Potency (JEG-3) | Potency (OV90) | Potency (PA-1) | Potency (Tov-21-G) | Potency (Tov112D)

C=C1C2(C)CC3C4(C)C=CC(=O)OC(C)(C)C4CCC3(C)C1(C(=O)OC)C(=O)C(C)(O)C2=O (stereo unspecified)
inactive: outcome (NIH3T3) inactive [at 17.4 µM] | Potency (C33A) | Potency (CAOV3) | outcome (CASKI) | Potency (Es-2) | Potency (HeLa) | Potency (Hek293T) | Potency (JEG-3) | Potency (OV90) | Potency (PA-1) | Potency (Tov-21-G) | Potency (Tov112D)

CC/C=C\CC1C(CC(=O)O)CCC1OC1OC(CO)C(O)C(O)C1O (stereo unspecified)
inactive: outcome (NIH3T3) | Potency (C33A) | Potency (CAOV3) | outcome (CASKI) | Potency (Es-2) | Potency (HeLa) | Potency (Hek293T) | Potency (JEG-3) | Potency (OV90) | Potency (PA-1) | Potency (Tov-21-G) | Potency (Tov112D)

COc1cc2nc(=NC(=O)c3cccnc3)n3c(c2cc1OC)NCC3
inactive: outcome (NIH3T3) | Potency (C33A) | Potency (CAOV3) | outcome (CASKI) | Potency (Es-2) | Potency (HeLa) | Potency (Hek293T) | Potency (JEG-3) | Potency (OV90) | Potency (PA-1) | Potency (Tov-21-G) | Potency (Tov112D)

CC1(C)CC[C@]2(C(=O)O[C@@H]3O[C@H](CO[C@@H]4O[C@H](CO[C@@H]5O[C@H](CO)[C@H](O)[C@H](O)[C@H]5O)[C@@H](O)[C@H](O)[C@H]4O)[C@@H](O)[C@H](O[C@@H]4O[C@H](CO)[C@@H](O)[C@H](O)[C@H]4O)[C@H]3O)[C@H](O)C[C@]3(C)C(=CCC4[C@@]5(C)CC[C@H](O[C@@H]6OC[C@@H](O)[C@H](O)[C@H]6O)[C@@](C)(C(=O)O)C5CC[C@]43C)[C@@H]2C1 (stereo partly specified)
inactive: outcome (NIH3T3) inactive [at 9.27 µM] | activity change, negative = cytotoxicity (C33A) 12.5% [at 6.55 µM] | activity change, negative = cytotoxicity (CAOV3) 1.69% [at 6.55 µM] | activity change, negative = cytotoxicity (CASKI) -1.12% [at 6.55 µM] | activity change, negative = cytotoxicity (Es-2) -9.51% [at 6.55 µM] | activity change, negative = cytotoxicity (HeLa) 2.81% [at 6.55 µM] | activity change, negative = cytotoxicity (Hek293T) -1.44% [at 6.55 µM] | activity change, negative = cytotoxicity (JEG-3) -1.76% [at 6.55 µM] | activity change, negative = cytotoxicity (OV90) 12% [at 6.55 µM] | activity change, negative = cytotoxicity (PA-1) 14% [at 6.55 µM] | activity change, negative = cytotoxicity (Tov-21-G) 9.11% [at 6.55 µM] | activity change, negative = cytotoxicity (Tov112D) 3.01% [at 6.55 µM]

CC1=C[C@@H]2[C@H]3[C@@H]4O[C@@](C)(CC[C@H]4O)[C@H]3CC(=O)[C@]23C(=O)N[C@@H](CC(C)C)[C@@H]3[C@@H]1C
inactive: outcome (NIH3T3) | Potency (C33A) | Potency (CAOV3) | outcome (CASKI) | Potency (Es-2) | Potency (HeLa) | Potency (Hek293T) | Potency (JEG-3) | Potency (OV90) | Potency (PA-1) | Potency (Tov-21-G) | Potency (Tov112D)

Nc1c(-c2ccccc2)nc(Cl)c2c(O)n[nH]c(=O)c12
inactive: outcome (NIH3T3) | Potency (C33A) | Potency (CAOV3) | outcome (CASKI) | Potency (Es-2) | Potency (HeLa) | Potency (Hek293T) | Potency (JEG-3) | Potency (OV90) | Potency (PA-1) | Potency (Tov-21-G) | Potency (Tov112D)

COc1cc(C2CC(=O)Nc3c2cc(Br)c2ccccc32)cc(OC)c1OC (stereo unspecified)
inactive: outcome (NIH3T3) | Potency (C33A) | Potency (CAOV3) | outcome (CASKI) | Potency (Es-2) | Potency (HeLa) | Potency (Hek293T) | Potency (JEG-3) | Potency (OV90) | Potency (PA-1) | Potency (Tov-21-G) | Potency (Tov112D)

CC1(C)CC(NC(=O)C(=O)Nc2ccc(Cl)cc2)CC(C)(C)N1
inactive: outcome (NIH3T3) | Potency (C33A) | Potency (CAOV3) | outcome (CASKI) | Potency (Es-2) | Potency (HeLa) | Potency (Hek293T) | Potency (JEG-3) | Potency (OV90) | Potency (PA-1) | Potency (Tov-21-G) | Potency (Tov112D)
